# From PMC7862700, “An all-to-all approach to the identification of sequence-specific readers for epigenetic DNA modifications on cytosine”
# Assays:
# Assay in all cases: DAPPL (digital affinity profiling via proximity ligation, sequencing); 10 mM Tris-HCl pH 7.5, 50 mM NaCl, 1 mM DTT, 4% glycerol, room temperature, 30 min; GST-TFs on glutathione beads, 16-mer random dsDNA library, 0.1% formaldehyde crosslink after washing; high values mean tight binding
# FLI1 = target: T1, FLI1 (Homo sapiens, UniProt Q01543 1-452); details: protein: recombinant; tags: N-terminal GST; dsDNA, one strand shown
# T1 sequence: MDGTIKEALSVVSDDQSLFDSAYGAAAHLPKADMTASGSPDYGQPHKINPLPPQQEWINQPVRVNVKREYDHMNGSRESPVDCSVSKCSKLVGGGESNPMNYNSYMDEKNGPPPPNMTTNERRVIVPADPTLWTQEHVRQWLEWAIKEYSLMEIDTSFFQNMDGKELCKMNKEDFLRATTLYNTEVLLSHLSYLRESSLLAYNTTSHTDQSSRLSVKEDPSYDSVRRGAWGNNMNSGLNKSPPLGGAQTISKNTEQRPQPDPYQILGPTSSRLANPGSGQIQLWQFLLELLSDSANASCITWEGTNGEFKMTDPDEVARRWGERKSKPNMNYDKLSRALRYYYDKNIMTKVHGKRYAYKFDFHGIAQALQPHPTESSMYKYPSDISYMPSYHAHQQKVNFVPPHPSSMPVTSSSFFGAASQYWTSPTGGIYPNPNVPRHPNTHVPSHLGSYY
# In short: (§1)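 Human transcription factors were made in yeast as GST fusions, captured on glutathione beads and barcoded with DNA. With a tag-only sample included, the pool was incubated with 200 nmole of a random double-stranded 16-mer DNA library in Tris/NaCl/DTT/glycerol buffer at room temperature for 30 min, then crosslinked with 0.1% formaldehyde after washing, ligated by proximity, amplified and sequenced. For binding signal, each hexamer's read frequency for a factor is divided by its frequency for the tag-only sample.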
# ELK1 = target: T2, ELK1 (Homo sapiens, UniProt P19419 1-428); details: protein: recombinant; tags: N-terminal GST; dsDNA, one strand shown
# T2 sequence: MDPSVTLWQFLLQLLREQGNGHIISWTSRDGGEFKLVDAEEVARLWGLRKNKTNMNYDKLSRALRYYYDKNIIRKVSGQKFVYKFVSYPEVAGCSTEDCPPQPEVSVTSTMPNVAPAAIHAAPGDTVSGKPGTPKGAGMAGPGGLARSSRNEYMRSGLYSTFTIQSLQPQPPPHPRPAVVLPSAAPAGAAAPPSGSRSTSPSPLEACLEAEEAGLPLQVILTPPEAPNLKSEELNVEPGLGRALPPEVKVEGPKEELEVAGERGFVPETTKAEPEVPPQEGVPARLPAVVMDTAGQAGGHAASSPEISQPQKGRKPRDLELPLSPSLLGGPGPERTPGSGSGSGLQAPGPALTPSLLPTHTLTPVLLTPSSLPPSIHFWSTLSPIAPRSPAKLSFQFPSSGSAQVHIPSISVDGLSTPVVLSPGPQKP
# In short: as §1
# GABPA = target: T3, GABPA (Homo sapiens, UniProt Q06546 1-454); details: protein: recombinant; tags: N-terminal GST; dsDNA, one strand shown
# T3 sequence: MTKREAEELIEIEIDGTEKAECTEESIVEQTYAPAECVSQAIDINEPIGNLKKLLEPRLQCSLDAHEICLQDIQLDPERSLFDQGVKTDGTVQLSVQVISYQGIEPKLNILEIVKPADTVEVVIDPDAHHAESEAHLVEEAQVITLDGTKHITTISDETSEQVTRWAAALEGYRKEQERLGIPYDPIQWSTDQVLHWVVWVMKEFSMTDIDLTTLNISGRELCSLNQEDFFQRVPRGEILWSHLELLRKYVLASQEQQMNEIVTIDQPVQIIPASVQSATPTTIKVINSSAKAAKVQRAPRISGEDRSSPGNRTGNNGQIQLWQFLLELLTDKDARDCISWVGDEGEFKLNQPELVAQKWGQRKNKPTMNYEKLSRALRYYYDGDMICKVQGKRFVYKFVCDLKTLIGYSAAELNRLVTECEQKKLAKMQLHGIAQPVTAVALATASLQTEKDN
# In short: as §1
# ERG = target: T4, ERG (Homo sapiens, UniProt P11308 1-479); details: protein: recombinant; tags: N-terminal GST; dsDNA, one strand shown
# T4 sequence: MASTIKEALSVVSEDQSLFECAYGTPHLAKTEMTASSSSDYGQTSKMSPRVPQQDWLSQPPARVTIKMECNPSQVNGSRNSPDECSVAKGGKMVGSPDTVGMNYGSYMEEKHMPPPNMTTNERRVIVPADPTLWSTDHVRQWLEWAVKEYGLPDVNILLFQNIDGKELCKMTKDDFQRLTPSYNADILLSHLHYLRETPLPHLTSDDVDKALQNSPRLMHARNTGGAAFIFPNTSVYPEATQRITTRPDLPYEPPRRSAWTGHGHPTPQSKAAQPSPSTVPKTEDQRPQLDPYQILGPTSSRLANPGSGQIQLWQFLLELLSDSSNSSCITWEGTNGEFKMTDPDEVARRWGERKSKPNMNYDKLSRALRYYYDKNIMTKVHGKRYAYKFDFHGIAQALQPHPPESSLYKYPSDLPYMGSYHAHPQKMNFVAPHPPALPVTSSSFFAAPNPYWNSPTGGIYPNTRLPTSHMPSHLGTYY
# In short: as §1
# ELF1 = ELF1 (Homo sapiens, UniProt P32519 1-619); details: protein: recombinant; tags: N-terminal GST; dsDNA, one strand shown
# ELF1, sequence (P32519 whole entry): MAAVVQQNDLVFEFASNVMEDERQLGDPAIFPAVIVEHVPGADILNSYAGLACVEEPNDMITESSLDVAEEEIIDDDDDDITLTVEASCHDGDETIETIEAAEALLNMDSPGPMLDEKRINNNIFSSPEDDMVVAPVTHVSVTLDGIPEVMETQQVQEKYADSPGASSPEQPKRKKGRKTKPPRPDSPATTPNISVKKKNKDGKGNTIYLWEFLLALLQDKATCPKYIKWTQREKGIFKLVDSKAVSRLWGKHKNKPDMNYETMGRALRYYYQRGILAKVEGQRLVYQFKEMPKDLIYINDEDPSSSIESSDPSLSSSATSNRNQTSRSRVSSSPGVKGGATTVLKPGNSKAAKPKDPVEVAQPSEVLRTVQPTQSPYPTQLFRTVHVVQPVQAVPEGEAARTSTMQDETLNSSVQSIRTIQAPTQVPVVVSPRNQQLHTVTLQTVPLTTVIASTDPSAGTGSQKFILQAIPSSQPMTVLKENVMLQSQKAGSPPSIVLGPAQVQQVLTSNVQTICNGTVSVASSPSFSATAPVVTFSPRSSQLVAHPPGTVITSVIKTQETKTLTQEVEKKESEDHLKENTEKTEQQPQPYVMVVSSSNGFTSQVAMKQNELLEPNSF
# In short: as §1
# EHF = target: T5, EHF (Homo sapiens, UniProt Q9NZC4 1-300); details: protein: recombinant; tags: N-terminal GST; dsDNA, one strand shown
# T5 sequence: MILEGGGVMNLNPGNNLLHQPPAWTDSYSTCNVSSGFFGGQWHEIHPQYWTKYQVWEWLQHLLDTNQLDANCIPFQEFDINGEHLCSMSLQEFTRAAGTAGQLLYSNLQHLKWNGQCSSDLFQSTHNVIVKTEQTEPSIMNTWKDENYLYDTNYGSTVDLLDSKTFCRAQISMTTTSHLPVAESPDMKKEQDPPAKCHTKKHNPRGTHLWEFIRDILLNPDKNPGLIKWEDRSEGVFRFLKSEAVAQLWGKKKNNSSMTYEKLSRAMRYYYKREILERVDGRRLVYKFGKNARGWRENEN
# In short: as §1
# SPI1 = SPI1 (Homo sapiens, UniProt P17947 1-270); details: protein: recombinant; tags: N-terminal GST; dsDNA, one strand shown
# In short: as §1
# SPIB = SPIB (Homo sapiens, UniProt Q01892 1-262); details: protein: recombinant; tags: N-terminal GST; dsDNA, one strand shown
# SPIB, sequence (Q01892 whole entry): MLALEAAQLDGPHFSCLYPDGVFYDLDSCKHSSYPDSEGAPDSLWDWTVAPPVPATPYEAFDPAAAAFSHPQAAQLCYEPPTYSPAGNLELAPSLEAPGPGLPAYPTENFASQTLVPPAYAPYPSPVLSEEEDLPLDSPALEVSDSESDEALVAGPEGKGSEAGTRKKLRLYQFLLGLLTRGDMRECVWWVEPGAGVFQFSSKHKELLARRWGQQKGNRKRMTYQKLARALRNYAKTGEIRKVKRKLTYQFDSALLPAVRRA
# In short: as §1
# FEV = target: T6, FEV (Homo sapiens, UniProt Q99581 1-238); details: protein: recombinant; tags: N-terminal GST; dsDNA, one strand shown
# T6 sequence: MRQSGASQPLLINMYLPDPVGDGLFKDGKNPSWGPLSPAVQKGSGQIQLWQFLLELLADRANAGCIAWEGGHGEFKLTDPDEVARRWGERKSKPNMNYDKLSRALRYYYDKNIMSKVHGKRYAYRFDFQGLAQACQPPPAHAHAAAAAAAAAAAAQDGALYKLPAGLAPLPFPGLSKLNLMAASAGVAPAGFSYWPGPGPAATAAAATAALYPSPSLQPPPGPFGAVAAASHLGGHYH
# In short: as §1
# ETV5 = ETV5 (Homo sapiens, UniProt P41161 1-510); details: protein: recombinant; tags: N-terminal GST; dsDNA, one strand shown
# ETV5, sequence (P41161 whole entry): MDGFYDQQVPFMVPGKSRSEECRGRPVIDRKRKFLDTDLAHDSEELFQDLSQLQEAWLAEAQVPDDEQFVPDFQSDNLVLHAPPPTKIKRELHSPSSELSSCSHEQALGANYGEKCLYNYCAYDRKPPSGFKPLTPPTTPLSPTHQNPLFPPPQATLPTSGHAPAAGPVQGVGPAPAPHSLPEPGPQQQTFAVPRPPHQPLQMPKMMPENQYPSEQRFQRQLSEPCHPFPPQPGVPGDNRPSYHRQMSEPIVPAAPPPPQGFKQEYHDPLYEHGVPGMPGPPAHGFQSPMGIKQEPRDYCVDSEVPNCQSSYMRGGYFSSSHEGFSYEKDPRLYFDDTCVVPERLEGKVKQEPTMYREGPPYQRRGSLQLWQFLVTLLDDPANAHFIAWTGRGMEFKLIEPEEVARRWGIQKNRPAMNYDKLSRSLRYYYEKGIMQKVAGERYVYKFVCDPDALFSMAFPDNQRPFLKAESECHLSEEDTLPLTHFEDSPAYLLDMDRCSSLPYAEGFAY
# In short: as §1
# HSF1 = HSF1 (Homo sapiens, UniProt Q00613 1-529); details: protein: recombinant; tags: N-terminal GST; chain copies: 3; dsDNA, one strand shown
# HSF1, sequence (Q00613 whole entry): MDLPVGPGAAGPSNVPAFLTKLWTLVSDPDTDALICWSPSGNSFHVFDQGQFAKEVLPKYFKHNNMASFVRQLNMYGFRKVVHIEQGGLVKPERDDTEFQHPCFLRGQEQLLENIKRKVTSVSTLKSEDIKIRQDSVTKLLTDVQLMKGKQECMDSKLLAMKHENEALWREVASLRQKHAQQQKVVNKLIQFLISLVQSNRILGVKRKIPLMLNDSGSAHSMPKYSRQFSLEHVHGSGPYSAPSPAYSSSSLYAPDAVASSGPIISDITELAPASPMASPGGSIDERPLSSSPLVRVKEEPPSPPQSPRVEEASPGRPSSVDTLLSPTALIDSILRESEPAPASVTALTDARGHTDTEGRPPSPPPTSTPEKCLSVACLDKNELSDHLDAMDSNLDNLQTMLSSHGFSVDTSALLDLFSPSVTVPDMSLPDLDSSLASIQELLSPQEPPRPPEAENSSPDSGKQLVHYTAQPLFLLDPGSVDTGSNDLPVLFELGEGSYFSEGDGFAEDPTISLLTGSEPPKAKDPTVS
# In short: as §1
# SPIC = target: T7, SPIC (Homo sapiens, UniProt Q8N5J4 1-248); details: protein: recombinant; tags: N-terminal GST; dsDNA, one strand shown
# T7 sequence: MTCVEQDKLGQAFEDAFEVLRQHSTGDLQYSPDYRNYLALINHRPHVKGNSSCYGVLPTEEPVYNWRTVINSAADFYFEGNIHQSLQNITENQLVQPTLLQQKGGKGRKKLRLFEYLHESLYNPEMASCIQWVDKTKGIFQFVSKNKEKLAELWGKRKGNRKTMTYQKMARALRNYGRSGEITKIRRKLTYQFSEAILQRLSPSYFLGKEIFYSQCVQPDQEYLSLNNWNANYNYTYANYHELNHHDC
# In short: as §1
# ELF4 = ELF4 (Homo sapiens, UniProt Q99607 1-663); details: protein: recombinant; tags: N-terminal GST; dsDNA, one strand shown
# ELF4, sequence (Q99607 whole entry): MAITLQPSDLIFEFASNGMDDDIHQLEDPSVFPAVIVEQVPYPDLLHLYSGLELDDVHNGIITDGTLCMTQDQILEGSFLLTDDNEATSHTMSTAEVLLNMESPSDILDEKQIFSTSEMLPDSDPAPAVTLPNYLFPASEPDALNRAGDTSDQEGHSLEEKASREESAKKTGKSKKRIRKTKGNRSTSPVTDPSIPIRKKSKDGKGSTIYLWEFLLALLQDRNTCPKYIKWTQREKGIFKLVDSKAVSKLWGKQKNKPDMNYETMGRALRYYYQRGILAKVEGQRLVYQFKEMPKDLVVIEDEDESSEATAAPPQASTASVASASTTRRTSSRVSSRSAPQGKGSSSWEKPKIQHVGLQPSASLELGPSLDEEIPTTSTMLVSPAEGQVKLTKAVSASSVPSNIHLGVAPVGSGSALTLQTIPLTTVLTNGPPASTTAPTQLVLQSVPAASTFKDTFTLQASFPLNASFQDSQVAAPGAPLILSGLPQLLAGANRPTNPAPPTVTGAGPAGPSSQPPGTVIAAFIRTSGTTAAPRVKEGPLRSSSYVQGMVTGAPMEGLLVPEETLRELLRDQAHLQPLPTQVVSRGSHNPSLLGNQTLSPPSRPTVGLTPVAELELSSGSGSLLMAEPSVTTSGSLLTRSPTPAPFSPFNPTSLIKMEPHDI
# In short: as §1
# ELK4 = target: T8, ELK4 (Homo sapiens, UniProt P28324-2 1-405); details: protein: recombinant; tags: N-terminal GST; dsDNA, one strand shown
# T8 sequence: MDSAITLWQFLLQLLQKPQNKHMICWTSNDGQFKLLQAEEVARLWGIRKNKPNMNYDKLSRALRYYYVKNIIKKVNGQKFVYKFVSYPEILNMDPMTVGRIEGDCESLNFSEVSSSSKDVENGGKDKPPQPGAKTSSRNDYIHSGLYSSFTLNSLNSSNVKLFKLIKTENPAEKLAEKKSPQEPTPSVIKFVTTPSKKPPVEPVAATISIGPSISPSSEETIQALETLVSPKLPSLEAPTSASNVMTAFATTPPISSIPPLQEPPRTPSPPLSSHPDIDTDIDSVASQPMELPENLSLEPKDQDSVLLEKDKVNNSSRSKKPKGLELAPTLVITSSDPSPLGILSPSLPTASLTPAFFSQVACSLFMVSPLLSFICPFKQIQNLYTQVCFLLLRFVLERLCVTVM
# In short: as §1
# ETV2 = target: T9, ETV2 (Homo sapiens, UniProt O00321 1-342); details: protein: recombinant; tags: N-terminal GST; dsDNA, one strand shown
# T9 sequence: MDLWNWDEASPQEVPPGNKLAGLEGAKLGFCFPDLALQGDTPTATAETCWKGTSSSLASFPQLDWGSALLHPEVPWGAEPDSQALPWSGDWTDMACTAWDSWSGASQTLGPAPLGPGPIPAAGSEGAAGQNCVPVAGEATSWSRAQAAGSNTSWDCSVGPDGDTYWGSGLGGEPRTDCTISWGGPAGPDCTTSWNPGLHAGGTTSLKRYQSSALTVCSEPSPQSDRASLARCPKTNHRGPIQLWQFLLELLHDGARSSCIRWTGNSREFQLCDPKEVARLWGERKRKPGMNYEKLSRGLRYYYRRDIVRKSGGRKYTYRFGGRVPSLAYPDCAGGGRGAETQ
# In short: as §1
# ELF3 = target: T10, ELF3 (Homo sapiens, UniProt P78545 1-371); details: protein: recombinant; tags: N-terminal GST; dsDNA, one strand shown
# T10 sequence: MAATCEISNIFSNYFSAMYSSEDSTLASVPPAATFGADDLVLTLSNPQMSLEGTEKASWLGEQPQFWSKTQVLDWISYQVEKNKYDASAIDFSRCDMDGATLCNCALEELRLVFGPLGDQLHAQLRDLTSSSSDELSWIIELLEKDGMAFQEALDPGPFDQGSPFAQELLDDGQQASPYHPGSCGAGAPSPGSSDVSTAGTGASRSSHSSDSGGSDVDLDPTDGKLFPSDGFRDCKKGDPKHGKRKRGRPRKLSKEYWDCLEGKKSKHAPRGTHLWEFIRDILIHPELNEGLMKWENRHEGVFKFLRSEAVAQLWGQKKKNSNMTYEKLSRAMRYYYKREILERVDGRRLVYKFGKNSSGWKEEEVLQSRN
# In short: as §1
# CRX = CRX (Homo sapiens, UniProt O43186 1-299); details: protein: recombinant; tags: N-terminal GST; dsDNA, one strand shown
# CRX, sequence (O43186 whole entry): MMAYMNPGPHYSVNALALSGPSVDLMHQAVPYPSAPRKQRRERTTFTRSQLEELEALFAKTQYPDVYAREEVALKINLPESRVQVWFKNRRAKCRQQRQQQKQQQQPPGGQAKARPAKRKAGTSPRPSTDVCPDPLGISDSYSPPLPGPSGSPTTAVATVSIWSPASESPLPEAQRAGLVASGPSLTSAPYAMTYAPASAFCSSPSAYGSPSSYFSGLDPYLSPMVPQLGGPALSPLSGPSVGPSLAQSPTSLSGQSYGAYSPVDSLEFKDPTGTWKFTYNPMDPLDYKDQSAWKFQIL
# In short: as §1
# ETV1 = ETV1 (Homo sapiens, UniProt P50549 1-477); details: protein: recombinant; tags: N-terminal GST; dsDNA, one strand shown
# ETV1, sequence (P50549 whole entry): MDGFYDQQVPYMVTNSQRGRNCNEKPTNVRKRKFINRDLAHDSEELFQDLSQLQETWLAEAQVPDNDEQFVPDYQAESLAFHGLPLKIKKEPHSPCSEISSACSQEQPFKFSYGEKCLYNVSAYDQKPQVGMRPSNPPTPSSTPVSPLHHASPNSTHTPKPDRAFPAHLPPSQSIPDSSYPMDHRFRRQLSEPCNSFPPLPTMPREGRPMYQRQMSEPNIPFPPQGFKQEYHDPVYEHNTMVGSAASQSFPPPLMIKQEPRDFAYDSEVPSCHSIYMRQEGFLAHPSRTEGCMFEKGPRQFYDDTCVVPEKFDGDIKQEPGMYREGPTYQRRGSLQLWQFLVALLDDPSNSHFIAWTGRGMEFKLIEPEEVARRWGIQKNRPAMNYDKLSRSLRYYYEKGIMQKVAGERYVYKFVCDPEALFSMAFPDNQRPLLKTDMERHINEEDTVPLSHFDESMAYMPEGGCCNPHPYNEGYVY
# In short: as §1
sequence,measurement,setting,value
GCTGAA,binding signal,FLI1,"1.14 fold enrichment (6-mer frequency, TF over GST control)"
same,binding signal,ELK1,"1.09 fold enrichment (6-mer frequency, TF over GST control)"
same,binding signal,GABPA,"1.14 fold enrichment (6-mer frequency, TF over GST control)"
same,binding signal,ERG,"1.03 fold enrichment (6-mer frequency, TF over GST control)"
same,binding signal,ELF1,"1.16 fold enrichment (6-mer frequency, TF over GST control)"
same,binding signal,EHF,"1.1 fold enrichment (6-mer frequency, TF over GST control)"
same,binding signal,SPI1,"1.06 fold enrichment (6-mer frequency, TF over GST control)"
same,binding signal,SPIB,"1.11 fold enrichment (6-mer frequency, TF over GST control)"
same,binding signal,FEV,"1.03 fold enrichment (6-mer frequency, TF over GST control)"
same,binding signal,ETV5,"1.16 fold enrichment (6-mer frequency, TF over GST control)"
same,binding signal,HSF1,"1.04 fold enrichment (6-mer frequency, TF over GST control)"
same,binding signal,SPIC,"1.31 fold enrichment (6-mer frequency, TF over GST control)"
same,binding signal,ELF4,"1.1 fold enrichment (6-mer frequency, TF over GST control)"
same,binding signal,ELK4,"1.23 fold enrichment (6-mer frequency, TF over GST control)"
same,binding signal,ETV2,"1.21 fold enrichment (6-mer frequency, TF over GST control)"
same,binding signal,ELF3,"1.18 fold enrichment (6-mer frequency, TF over GST control)"
same,binding signal,CRX,"1.05 fold enrichment (6-mer frequency, TF over GST control)"
same,binding signal,ETV1,"1.05 fold enrichment (6-mer frequency, TF over GST control)"
